In PMC5540273 (PLoS ONE, 2017):

Tested on: TGFBR2
Conditions: concentration: 1 μM, replicates: in singlicate; n = 1
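Further: KINOMEscan kinase panel screen.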

| Structure (SMILES) | %Inh [%] |
| --- | --- |
| CCn1c(-c2nonc2N)nc2c(-c3ccccc3)ncc(OCCCN)c21.O=C(O)C(F)(F)F.O=C(O)C(F)(F)F [GSK260205] | 0 |
| Cc1ccc(-c2ccc3occ(-c4ccc(S(C)=O)cc4)c3c2)nn1 (stereo not drawn) | 18 |
| Cn1cc(-c2ccc3c(c2)CCN3C(=O)Cc2cc(F)cc(F)c2F)c2c(N)ncnc21 [GSK2634140] | 0 |
| COc1ccc(C)c(Nc2ccnc(Nc3ccc(-c4cnc[nH]4)cc3)n2)c1.Cl [GW784041] | 34 |
| c1ccc(Oc2ccc(Nc3ccnc4cc(-c5ccc(CN6CCCCC6)o5)ccc34)cc2)nc1 [GW567143] | 0 |
| CN(c1ccc(F)c(NC(=O)c2cccc(OC(C)(C)C#N)c2Cl)c1)c1ccc2nc(NC(=O)C3CC3)sc2n1 | 0 |
| COc1cc(Nc2nccc(N3CCC(NS(=O)(=O)c4ccc(NC(C)=O)cc4)CC3)n2)cc(OC)c1OC [GSK1379825] | 0 |
| Cc1ccc(C)c(NC(=O)Nc2ccc(C)c(-c3ccc(C(=O)Nc4ccncc4)cc3)c2)c1 [GSK1398473] | 0 |
| CCNc1nccc(-c2c(-c3ccc(F)cc3)ncn2C2CCN(C)CC2)n1 | 0 |
| Cc1ccc(NC(=O)c2cccc(N3CCCCC3)c2)cc1-c1ccc(C(=O)NCC2CC2)cc1 [GSK1917008] | 9 |
| Cl.Cl.NCC(NC(=O)c1cc(-c2cccnc2)c(-c2ccnc3[nH]ccc23)s1)c1ccccc1 (stereo not drawn) [GSK1323434] | 27 |
| COc1cccc(-c2nc(-c3ccccc3)[nH]c2-c2ccncc2)c1 [SB-610250] | 5 |
